# In ChEMBL document CHEMBL1961873, “Compounds: GSK PKIS; Assays: Nanosyn kinase panel” (2012):
# Values joined by “and” are separate entries in the source; they are usually repeats but may differ in a detail not shown here. Identical values can stand only once.
# Assays:
# [1] = biological target: Glycogen synthase kinase-3 beta (Homo sapiens) (UniProt P49841); settings: at 1 µM;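 note: reported values are mean percent inhibition of GSK3B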
# [2] = biological target: Homeodomain-interacting protein kinase 1 (Homo sapiens) (UniProt Q86Z02); settings: at 0.1 µM
# [3] = biological target: Homeodomain-interacting protein kinase 1 (Homo sapiens) (UniProt Q86Z02); settings: at 1 µM
# [4] = biological target: T1, Homeodomain-interacting protein kinase 4 (Homo sapiens) (UniProt Q8NE63); settings: at 0.1 µM
# T1 sequence (whole entry): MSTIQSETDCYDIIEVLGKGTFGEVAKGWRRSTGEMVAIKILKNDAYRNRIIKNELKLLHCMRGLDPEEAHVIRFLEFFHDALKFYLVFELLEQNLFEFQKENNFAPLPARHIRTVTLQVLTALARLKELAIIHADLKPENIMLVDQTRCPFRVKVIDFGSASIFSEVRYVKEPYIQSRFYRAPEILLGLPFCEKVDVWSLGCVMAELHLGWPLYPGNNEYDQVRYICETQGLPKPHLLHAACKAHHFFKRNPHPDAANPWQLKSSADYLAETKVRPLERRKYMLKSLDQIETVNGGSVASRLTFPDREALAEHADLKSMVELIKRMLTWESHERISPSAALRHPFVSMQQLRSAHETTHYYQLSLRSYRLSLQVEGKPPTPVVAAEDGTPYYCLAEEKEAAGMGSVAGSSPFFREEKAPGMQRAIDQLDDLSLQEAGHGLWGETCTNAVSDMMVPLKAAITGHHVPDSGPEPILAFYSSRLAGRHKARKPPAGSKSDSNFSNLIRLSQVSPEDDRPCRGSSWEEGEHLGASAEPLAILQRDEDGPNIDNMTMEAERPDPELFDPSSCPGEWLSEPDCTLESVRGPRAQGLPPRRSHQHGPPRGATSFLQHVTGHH
# [5] = biological target: T1, Homeodomain-interacting protein kinase 4 (Homo sapiens); settings: at 1 µM
# [6] = biological target: Mitogen-activated protein kinase 9 (Homo sapiens) (UniProt P45984); settings: at 0.1 µM
# [7] = biological target: Mitogen-activated protein kinase 9 (Homo sapiens) (UniProt P45984); settings: at 1 µM
# [8] = biological target: Mitogen-activated protein kinase 1 (Homo sapiens) (UniProt P28482); settings: at 0.1 µM
# [9] = biological target: Mitogen-activated protein kinase 1 (Homo sapiens) (UniProt P28482); settings: at 1 µM
# [10] = biological target: Mitogen-activated protein kinase 3 (Homo sapiens) (UniProt P27361); settings: at 0.1 µM
# [11] = biological target: Mitogen-activated protein kinase 3 (Homo sapiens) (UniProt P27361); settings: at 1 µM
# [12] = biological target: SRSF protein kinase 3 (Homo sapiens) (UniProt Q9UPE1); settings: at 0.1 µM
# [13] = biological target: SRSF protein kinase 3 (Homo sapiens) (UniProt Q9UPE1); settings: at 1 µM
# [14] = biological target: Mitogen-activated protein kinase 14 (Homo sapiens) (UniProt Q16539); settings: at 0.1 µM
# [15] = biological target: Mitogen-activated protein kinase 14 (Homo sapiens) (UniProt Q16539); settings: at 1 µM
# [16] = biological target: Mitogen-activated protein kinase 11 (Homo sapiens) (UniProt Q15759); settings: at 0.1 µM
# [17] = biological target: Mitogen-activated protein kinase 11 (Homo sapiens) (UniProt Q15759); settings: at 1 µM
# [18] = biological target: T2, Mitogen-activated protein kinase 13 (Homo sapiens) (UniProt O15264); settings: at 0.1 µM
# T2 sequence (whole entry): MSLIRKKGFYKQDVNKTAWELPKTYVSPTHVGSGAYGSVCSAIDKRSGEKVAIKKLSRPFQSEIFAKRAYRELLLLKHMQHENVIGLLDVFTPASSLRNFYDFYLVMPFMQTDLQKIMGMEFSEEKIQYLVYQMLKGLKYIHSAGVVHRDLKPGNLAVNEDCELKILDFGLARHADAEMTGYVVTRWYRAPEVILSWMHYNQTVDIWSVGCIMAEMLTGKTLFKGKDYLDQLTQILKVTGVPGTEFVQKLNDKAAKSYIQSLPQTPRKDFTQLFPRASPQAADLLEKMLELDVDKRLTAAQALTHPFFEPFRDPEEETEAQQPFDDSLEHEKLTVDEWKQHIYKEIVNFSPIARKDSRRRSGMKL
# [19] = biological target: T2, Mitogen-activated protein kinase 13 (Homo sapiens); settings: at 1 µM
# [20] = biological target: T3, Mitogen-activated protein kinase 12 (Homo sapiens) (UniProt P53778); settings: at 0.1 µM
# T3 sequence (whole entry): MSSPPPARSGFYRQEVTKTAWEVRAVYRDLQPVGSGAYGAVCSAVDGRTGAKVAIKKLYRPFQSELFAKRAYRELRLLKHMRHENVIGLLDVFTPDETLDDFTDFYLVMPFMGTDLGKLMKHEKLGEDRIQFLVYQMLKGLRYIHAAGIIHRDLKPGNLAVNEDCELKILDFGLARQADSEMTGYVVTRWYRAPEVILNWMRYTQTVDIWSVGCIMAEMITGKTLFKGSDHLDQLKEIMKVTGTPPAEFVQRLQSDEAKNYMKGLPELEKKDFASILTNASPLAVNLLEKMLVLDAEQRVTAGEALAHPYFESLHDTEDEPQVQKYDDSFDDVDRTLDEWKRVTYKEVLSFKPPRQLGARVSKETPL
# Homeodomain-interacting protein kinase 1 (Homo sapiens), sequence (Q86Z02 whole entry, looked up): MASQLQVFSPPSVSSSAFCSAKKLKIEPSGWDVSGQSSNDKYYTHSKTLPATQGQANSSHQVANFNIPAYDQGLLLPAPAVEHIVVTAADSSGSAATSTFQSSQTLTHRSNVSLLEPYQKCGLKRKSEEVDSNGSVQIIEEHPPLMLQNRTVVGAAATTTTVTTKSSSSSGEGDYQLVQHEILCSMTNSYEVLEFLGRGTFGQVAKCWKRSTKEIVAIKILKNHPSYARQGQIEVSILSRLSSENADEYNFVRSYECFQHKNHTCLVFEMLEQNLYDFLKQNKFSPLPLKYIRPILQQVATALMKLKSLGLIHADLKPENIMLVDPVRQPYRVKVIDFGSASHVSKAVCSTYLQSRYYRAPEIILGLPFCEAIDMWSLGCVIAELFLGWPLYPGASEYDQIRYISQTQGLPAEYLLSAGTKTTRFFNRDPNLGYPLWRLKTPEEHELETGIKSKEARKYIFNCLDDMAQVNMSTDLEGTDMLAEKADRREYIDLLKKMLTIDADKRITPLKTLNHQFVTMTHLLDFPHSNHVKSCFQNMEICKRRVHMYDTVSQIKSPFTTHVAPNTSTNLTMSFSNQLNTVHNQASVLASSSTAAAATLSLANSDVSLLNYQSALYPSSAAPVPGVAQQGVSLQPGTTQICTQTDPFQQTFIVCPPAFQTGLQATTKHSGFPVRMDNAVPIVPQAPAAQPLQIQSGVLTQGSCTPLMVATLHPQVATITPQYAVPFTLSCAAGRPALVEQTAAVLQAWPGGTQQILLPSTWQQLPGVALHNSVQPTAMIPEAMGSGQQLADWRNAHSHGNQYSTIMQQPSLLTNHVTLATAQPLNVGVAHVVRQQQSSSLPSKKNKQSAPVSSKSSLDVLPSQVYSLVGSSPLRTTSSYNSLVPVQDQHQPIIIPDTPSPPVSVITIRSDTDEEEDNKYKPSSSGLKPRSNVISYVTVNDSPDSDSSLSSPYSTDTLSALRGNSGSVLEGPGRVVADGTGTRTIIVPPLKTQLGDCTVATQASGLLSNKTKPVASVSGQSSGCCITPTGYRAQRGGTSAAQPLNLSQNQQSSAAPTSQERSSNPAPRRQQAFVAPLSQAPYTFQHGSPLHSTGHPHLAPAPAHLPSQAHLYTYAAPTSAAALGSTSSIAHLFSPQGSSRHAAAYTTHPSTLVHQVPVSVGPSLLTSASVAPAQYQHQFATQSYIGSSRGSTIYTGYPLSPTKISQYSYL
# Mitogen-activated protein kinase 14 (Homo sapiens), sequence (Q16539 whole entry): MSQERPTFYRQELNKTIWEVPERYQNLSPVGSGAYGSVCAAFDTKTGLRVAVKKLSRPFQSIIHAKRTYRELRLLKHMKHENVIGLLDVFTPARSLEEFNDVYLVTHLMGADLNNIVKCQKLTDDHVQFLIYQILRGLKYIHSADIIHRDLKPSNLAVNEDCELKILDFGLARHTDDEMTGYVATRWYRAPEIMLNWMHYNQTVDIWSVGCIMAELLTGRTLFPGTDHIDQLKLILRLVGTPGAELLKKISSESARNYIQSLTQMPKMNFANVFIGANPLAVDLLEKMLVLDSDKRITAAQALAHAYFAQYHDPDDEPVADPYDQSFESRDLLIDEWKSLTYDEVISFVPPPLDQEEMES
# Mitogen-activated protein kinase 3 (Homo sapiens), sequence (P27361 whole entry): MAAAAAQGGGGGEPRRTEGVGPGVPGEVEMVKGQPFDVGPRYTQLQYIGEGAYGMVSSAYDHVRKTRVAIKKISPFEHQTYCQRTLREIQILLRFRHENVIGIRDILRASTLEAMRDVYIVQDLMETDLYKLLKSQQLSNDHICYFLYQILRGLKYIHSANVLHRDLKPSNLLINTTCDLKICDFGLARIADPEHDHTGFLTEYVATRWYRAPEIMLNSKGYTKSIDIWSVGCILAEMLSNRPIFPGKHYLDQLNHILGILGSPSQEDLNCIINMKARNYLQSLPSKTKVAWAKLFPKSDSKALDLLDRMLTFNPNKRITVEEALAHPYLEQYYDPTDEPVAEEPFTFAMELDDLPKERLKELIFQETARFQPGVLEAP
# SRSF protein kinase 3 (Homo sapiens), sequence (Q9UPE1 whole entry): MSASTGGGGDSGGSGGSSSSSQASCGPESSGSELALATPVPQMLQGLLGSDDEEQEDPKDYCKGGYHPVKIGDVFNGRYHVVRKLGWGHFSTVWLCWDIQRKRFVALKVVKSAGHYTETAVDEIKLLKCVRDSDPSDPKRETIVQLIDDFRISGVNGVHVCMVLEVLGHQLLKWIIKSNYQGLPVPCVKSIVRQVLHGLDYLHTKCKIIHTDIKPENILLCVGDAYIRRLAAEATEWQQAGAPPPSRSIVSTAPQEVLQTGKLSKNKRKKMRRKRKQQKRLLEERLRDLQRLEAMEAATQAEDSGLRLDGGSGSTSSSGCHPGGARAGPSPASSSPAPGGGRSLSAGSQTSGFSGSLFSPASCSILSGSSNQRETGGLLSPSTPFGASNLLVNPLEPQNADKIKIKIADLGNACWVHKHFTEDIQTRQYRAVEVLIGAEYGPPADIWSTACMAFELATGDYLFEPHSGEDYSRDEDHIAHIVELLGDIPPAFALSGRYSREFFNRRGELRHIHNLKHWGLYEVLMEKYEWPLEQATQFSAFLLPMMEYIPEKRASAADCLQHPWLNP
# Glycogen synthase kinase-3 beta (Homo sapiens), sequence (P49841 whole entry, looked up): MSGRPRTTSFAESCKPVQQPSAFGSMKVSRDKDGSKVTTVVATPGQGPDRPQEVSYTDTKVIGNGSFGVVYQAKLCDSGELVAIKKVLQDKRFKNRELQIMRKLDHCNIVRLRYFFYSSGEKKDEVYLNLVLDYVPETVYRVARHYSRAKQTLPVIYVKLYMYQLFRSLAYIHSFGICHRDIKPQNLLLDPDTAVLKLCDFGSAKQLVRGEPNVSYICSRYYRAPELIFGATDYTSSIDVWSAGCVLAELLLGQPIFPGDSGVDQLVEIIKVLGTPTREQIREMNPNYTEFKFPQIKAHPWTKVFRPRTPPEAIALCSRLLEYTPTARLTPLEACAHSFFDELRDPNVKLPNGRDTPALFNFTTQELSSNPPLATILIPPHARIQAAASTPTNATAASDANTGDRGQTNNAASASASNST
# Mitogen-activated protein kinase 11 (Homo sapiens), sequence (Q15759 whole entry): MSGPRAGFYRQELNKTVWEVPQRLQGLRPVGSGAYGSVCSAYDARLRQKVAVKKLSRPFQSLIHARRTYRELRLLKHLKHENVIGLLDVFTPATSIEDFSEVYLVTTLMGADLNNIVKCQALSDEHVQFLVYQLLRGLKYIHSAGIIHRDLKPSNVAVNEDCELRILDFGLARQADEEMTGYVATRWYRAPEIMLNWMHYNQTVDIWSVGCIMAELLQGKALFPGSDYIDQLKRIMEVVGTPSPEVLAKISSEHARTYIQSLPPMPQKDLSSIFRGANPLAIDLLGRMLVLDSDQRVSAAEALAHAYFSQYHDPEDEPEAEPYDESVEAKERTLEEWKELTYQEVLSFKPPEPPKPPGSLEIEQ
# Mitogen-activated protein kinase 1 (Homo sapiens), sequence (P28482 whole entry): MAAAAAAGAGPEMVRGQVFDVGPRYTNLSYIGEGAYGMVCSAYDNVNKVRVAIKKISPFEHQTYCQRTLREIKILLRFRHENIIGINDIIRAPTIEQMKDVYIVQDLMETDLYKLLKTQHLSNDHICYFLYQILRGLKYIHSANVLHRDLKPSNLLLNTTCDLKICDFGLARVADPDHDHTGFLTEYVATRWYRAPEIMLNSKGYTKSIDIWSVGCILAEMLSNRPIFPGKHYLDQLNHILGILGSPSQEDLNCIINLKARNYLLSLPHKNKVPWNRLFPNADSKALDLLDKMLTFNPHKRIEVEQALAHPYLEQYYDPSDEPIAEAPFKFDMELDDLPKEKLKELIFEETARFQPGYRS
# Mitogen-activated protein kinase 9 (Homo sapiens), sequence (P45984 whole entry, looked up): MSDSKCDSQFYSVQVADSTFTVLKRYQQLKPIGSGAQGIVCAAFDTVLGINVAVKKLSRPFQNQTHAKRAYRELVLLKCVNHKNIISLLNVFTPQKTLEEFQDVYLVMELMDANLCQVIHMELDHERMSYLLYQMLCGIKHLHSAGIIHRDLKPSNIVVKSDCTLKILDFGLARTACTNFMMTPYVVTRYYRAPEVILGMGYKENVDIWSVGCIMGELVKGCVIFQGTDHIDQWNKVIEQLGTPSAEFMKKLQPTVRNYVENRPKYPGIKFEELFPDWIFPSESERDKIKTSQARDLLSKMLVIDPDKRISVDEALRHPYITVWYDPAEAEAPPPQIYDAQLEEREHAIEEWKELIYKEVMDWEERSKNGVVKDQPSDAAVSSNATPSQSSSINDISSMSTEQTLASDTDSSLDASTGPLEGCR
SMILES,inhibition [1],inhibition [2],inhibition [3],inhibition [4],inhibition [5],inhibition [6],inhibition [7],inhibition [8],inhibition [9],inhibition [10],inhibition [11],inhibition [12],inhibition [13],inhibition [14],inhibition [15],inhibition [16],inhibition [17],inhibition [18],inhibition [19],inhibition [20]
Nc1ncnc2occ(-c3ccc(NC(=O)Nc4cc(C(F)(F)F)ccc4F)cc3)c12,17% and 5.38%,5.43% and -2.68%,37.4% and 21.6%,60.9% and 51.1%,78.3% and 77.3%,4.06% and -9.27%,21.3% and 4.35%,1.97% and -3.05%,1.72% and -1.67%,0.93% and 0.1%,2.88% and -1.29%,9.33% and 10.1%,49.1% and 43.5%,8.71% and -2.42%,36.6% and 20.3%,6.21% and 3.71%,39% and 32.9%,5.66% and 0.72%,29.3% and 17.7%,15% and 4.47%
O=C1Nc2ccccc2/C1=C1\CCc2cc(O)ccc21,7.64%,-1.14%,7.57%,0.76%,10.8%,5.71%,9.88%,5.77%,6.56%,5.82%,4.54%,0.01%,-0.36%,4.38%,7.01%,4.9%,5.91%,3.43%,6.56%,4.33%
Cc1nnc(-c2cccc(-c3ccc(C(=O)NCC4CC4)cc3)c2)o1,11.6%,4.5%,4.32%,2.08%,-0.47%,3.54%,6.68%,2.73%,5.62%,5.36%,6.64%,-1.05%,-0.94%,4.85%,12.2%,3.66%,7.35%,3.76%,3.54%,4.5%
COc1cccc(-n2ncc3c(N/N=C/c4ccc(C(=O)NCCN(C)C)cc4)ncnc32)c1,79.4%,47%,78.8%,49.5%,75.8%,2.47%,3.96%,1.34%,4.38%,3.11%,2.75%,1.28%,0.91%,2.36%,11.8%,0.2%,3.19%,3.46%,23.5%,4.06%
Cc1cc(O)cc(C)c1/C=C/c1cncc(C(=O)OC(C)(C)C)c1,7.76%,2.63%,7.33%,1.55%,2.43%,1.52%,1.71%,2.41%,4.61%,1.22%,5.66%,-1.96%,-3.77%,5.49%,6.26%,1.86%,5.95%,2.17%,1.43%,2.88%
O=C(O[C@H]1CN[C@H](C#Cc2cc3ncnc(Nc4ccc5c(ccn5Cc5cc(F)ccc5F)c4)c3s2)C1)N1CCOCC1,5.52%,0.14%,-1.46%,0.47%,2.6%,5.66%,5.74%,3.73%,5.12%,4.98%,2.72%,-1.71%,-2.33%,5.28%,8.23%,3.16%,5.47%,2.39%,5.7%,3.21%
COc1cc(Nc2ncc(-c3ccccc3)o2)cc(OC)c1,11.5%,1.55%,17.1%,2.58%,12.5%,3.25%,3.23%,10.2%,6.06%,5.39%,5.68%,-1.19%,1.14%,6.3%,5.68%,2.87%,5.59%,5.24%,4.13%,3.61%
COc1c(C(N)=O)cc(-c2ccc(Cl)cc2)cc1-c1ccc(S(N)(=O)=O)cc1,2.65%,-1.29%,-0.59%,0.4%,1.94%,3.46%,8.22%,5.87%,5.86%,4.58%,5.76%,2.9%,0.68%,8.26%,10.3%,4.78%,4.22%,4.33%,6.61%,4.27%
NS(=O)(=O)c1ccc(N/N=C2\C(=O)Nc3ccc(C(=O)NCc4ccncc4)cc32)cc1,77.1%,10.9%,42.5%,12.2%,45.9%,2.55%,8.96%,14.9%,55.3%,5.64%,26.3%,-1.39%,2.17%,6.35%,6.05%,4.53%,9.75%,1.65%,4.79%,-1.11%
Cn1c(-c2nonc2N)nc2cnccc21,41.6%,0.83%,13.9%,0.63%,4.4%,0.7%,4.16%,-1.97%,2.95%,0.55%,3.9%,-1.11%,-2.32%,3.4%,6.34%,3.09%,0.59%,2.23%,2.42%,2.62%
Cc1c2ccc(N(C)c3ccnc(Nc4cccc(S(N)(=O)=O)c4)n3)cc2nn1C,10.7%,-4.42%,-0.84%,-0.24%,10.6%,3.51%,7.66%,4.96%,5.77%,5.75%,4.37%,-0.02%,-0.13%,2.68%,17.1%,7.06%,16%,5.49%,5.64%,5.17%
CS(=O)(=O)CCNCc1ccc(-c2ccc3ncnc(Nc4ccc(OCc5ccccc5)cc4)c3c2)o1,3.37%,-0.23%,3.06%,0.8%,4.91%,2.23%,2.48%,4.02%,3.85%,2.1%,1.62%,-0.49%,0.73%,4.73%,7.34%,2.9%,4.87%,2.17%,1.45%,2.39%
CNC(=O)c1sc(-n2cnc3cc(OC)c(OC)cc32)cc1OCc1ccccc1C(F)(F)F,3.56%,-0.45%,-1.76%,1.98%,7.08%,2.65%,4.22%,5.45%,6.09%,3.11%,3.4%,-2.11%,-0.26%,5.47%,5.08%,4.76%,4.92%,3.34%,1.88%,1.92%
